This is a sample that favours compounds with a hit; in the whole collection about 2.8% have one here.
KKLEB cytotox: reduces viability of KKLEB cystic fibrosis airway cells. actives 0.36% (n = 360,000). KKLEB CF airway cells viability, ATPlite luminescence, overnight; stronger effect = lower value; cells stimulated with P. aeruginosa culture filtrate. activity change (cytotoxicity), % at 5 µM. AID 602141;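 active = corrected activity change at or below -50% at 5 µM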
Shn3 3UTR inh: Schnurri-3 reporter inhibition in Clone20 osteoblasts. inhibition, % at 12.5 µM. Clone20 osteoblast Shn3 3'UTR firefly luciferase, 24 h. actives 0.52% (n = 360,000);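 active = mean inhibition of at least 75% with every replicate also reaching 75%; inconclusive = mean inhibition at least 75% but some replicate below; inactive = mean inhibition below 75%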;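 note: 0% = median of neutral control wells and 100% = pilot-screen positive control compound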
HIF-2a inh: HIF-2a inhibition. 786-0 RCC cells HIF-2a reporter, luciferase luminescence, overnight. inhibition, % at 18.8 µM. actives 0.72% (n = 360,000);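 active = inhibition of the luminescence signal of 40% or more relative to plate controls, in a single-dose primary screen at 18.75 µM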
CF NFkB block: inhibitors of cystic fibrosis induced NF-kB; inhibition, % at 5 µM; KKLEB NF-kB-GFP reporter, PAF-induced, GFP fluorescence overnight; actives 0.86% (n = 360,000); AID 588850;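 active = at least 50% inhibition at 5 µM, scaled per plate between neutral and stimulator controls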;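 note: PAF is a Pseudomonas aeruginosa culture filtrate used as stimulus; plate controls were PAF-stimulated DMSO wells for no effect and unstimulated DMSO wells for full effect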
MITF TRPM1 inh: inhibitors of MITF-driven TRPM1 promoter in melanoma cells; AID 488899; SK-MEL-5 TRPM1 promoter luciferase, 24 h; inhibition, % at 12.5 µM; actives 0.83% (n = 330,000);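 active = mean inhibition across replicates of 60% or more, whatever share of single replicates reaches that level; inconclusive = some that reach 60%, reason not given; inactive = mean inhibition across replicates below 60%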
Peg3 prom inh-1: reduces Peg3 promoter-driven luciferase expression in HeLa; actives 1.7% (n = 360,000); inhibition, % at 20 µM; HeLa PEG-Prom luciferase reporter, luminescence, overnight;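 active = inhibition of at least 50% at 20 µM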
Peg3 prom inh-2: Peg3 promoter inhibition confirmation. shares compounds with Peg3 prom inh-1. HeLa PEG-Prom luciferase reporter, luminescence, overnight. inhibition, % at 20 µM. actives 84% (n = 1,300). AID 602417;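 active = at 20 µM dose, 40% or more inhibition averaged across four replicates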
Mdm2 MdmX conf: Mdm2/MdmX (human) interaction inhibition, confirmed. shares compounds with HIF-2a inh. SaOS-2 split-luciferase Mdm2/MdmX complementation, luminescence. inhibition, % at 8 µM. actives 99% (n = 740). AID 504601;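 active = mean inhibition of the luminescence signal across two replicates at or above 26 percent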
Target sequence (O15151 whole entry, looked up): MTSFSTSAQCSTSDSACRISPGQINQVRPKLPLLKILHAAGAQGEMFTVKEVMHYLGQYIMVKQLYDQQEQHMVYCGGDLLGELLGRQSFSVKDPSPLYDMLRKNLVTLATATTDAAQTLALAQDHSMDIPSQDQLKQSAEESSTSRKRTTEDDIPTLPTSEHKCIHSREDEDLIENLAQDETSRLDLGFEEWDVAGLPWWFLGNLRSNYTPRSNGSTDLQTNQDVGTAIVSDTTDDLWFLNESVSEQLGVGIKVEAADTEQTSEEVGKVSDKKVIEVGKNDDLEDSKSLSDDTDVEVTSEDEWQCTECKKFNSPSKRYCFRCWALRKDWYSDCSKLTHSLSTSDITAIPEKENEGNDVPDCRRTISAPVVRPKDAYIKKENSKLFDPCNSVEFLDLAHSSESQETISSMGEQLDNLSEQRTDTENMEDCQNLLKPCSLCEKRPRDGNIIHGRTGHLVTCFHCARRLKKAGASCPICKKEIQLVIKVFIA
Target sequence (Q00987 whole entry, looked up): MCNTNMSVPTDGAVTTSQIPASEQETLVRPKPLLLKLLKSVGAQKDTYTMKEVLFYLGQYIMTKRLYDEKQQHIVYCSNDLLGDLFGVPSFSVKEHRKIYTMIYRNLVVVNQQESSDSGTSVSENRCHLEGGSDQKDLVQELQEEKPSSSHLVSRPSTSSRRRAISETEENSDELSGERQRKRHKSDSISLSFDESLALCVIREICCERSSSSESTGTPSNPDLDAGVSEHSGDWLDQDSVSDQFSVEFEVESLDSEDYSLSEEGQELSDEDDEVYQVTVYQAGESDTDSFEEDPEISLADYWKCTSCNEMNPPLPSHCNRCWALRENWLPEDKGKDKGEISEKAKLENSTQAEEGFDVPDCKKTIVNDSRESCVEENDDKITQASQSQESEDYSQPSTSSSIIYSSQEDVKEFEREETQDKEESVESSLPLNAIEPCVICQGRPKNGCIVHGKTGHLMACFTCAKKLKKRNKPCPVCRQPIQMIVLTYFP
HIF-2a inh conf: confirmation of HIF-2a inhibitors | shares compounds with HIF-2a inh | 786-0 RCC cells, HIF-2a luciferase reporter luminescence, overnight | inhibition, % at 18.8 µM | actives 56% (n = 1,800);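 active = mean inhibition across four replicates of at least 40 percent at the single tested concentration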
HIF-1a cs: inhibits HIF-1a reporter, a counter-screen for HIF-2a inhibitors. shares compounds with HIF-2a inh. MiaPaCa-2 HIF-1a luciferase reporter, desferoxamine, overnight. inhibition, % at 18.8 µM. actives 72% (n = 1,800). AID 651589;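 active = mean inhibition of the reporter signal across four replicates at the single tested dose of 50% or more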
The depositor's hits bear a star; u = inconclusive; x = no result shown.

SMILES | KKLEB cytotox | Shn3 3UTR inh | HIF-2a inh | CF NFkB block | MITF TRPM1 inh | Peg3 prom inh-1 | Peg3 prom inh-2 | HIF-2a inh conf | HIF-1a cs | others
COc1ccc(N(C(=O)CCl)C(C(=O)NC2CCCCC2)c2cccnc2)cc1 (stereo not drawn) | -41.6 | 8.8 | 30.9 | 37.7 | 86.9* | 99.7* | 98.9* | x | x | Mdm2 MdmX conf=103.5*
NC(=O)C1CCN(Cc2nc3cc(C(F)(F)F)ccc3c(=O)[nH]2)CC1 | 7.5 | 17.1 | 15.8 | 9.8 | 3.7 | 0.5 | x | x | x
CCSc1nc2ccccc2n1C(=O)/C=C\c1ccc(OC)c(OC)c1 | 2.6 | -14.8 | 86.2* | 82.2* | 68.6* | 105.6* | 94.2* | 31.1 | 102.7* | Mdm2 MdmX conf=101.7*
CCc1ccc(-c2cc3c(=O)n(CC(=O)NCCCN4CCC(Cc5ccccc5)CC4)nc(C)n3n2)cc1 | -10.4 | 79.2 | -47.9 | 31.9 | 96.4* | 99.7* | 98.2* | x | x | Mdm2 MdmX conf=103.2*
O=[N+]([O-])c1cc(/C=N/NC(=S)Nc2ccccc2Cl)ccc1Cl | 6.8 | -16.5 | 69.7* | -24.1 | u | 96.2* | 17.3 | 10.8 | 103.7*
COc1ccc(S(=O)(=O)N(C(=O)C(C)C)c2ccc3oc(=O)sc3c2)cc1 | 37.2 | -27.5 | 7.7 | -16.7 | 7.7 | 1.5 | x | x | x
CCOC(=O)N1CCN(S(=O)(=O)c2c(C(=O)N3CCCCC3)c(C)n(C)c2C)CC1 | 10.9 | -4.1 | 7.9 | -10.2 | 3.8 | 21.4 | x | x | x
CCOC(=O)c1cnc(Nc2nc3ccccc3o2)nc1C | -24.3 | 50.0 | 74.2* | -13.0 | 56.9 | 79.0* | 68.6* | 81.2* | 71.1*
Cc1csc(NC(=O)CSc2nnc(-c3ccc(Cl)cc3)n2N)n1 | 9.7 | 0.9 | 0.3 | -2.6 | 8.4 | 2.1 | x | x | x
CC(=O)Nc1cccc(C(=O)N/N=C/c2c[nH]c3ccccc23)c1 | -0.6 | 18.9 | -7.3 | -0.2 | 0.5 | 8.1 | x | x | x
CCOC(=O)C1(Cc2ccccc2)CCCN(C(=O)c2ccc(-n3ccnc3)cc2)C1 (stereo not drawn) | 11.7 | -18.6 | -46.8 | 9.2 | -40.1 | -36.7 | x | x | x
Cc1ccccc1-c1nc(-c2ccccn2)no1 | -38.8 | 40.1 | 59.9* | -31.4 | 74.0* | 63.3* | 57.6* | 72.9* | 66.2*
C/C(=N\NC(=O)c1cc(Br)ccc1O)c1ccccn1 | 15.2 | 51.1 | -165.9 | -57.6 | 28.4 | -86.5 | x | x | x
Cc1ccc(NC(=O)C[n+]2cc(-c3ccc(C)cc3)n3c2CCC3)cc1 | 3.7 | -10.0 | 7.1 | -22.6 | 15.6 | -2.6 | x | x | x
O=C(Nc1ccc(N2CCOCC2)cc1)c1cnsn1 | -7.8 | 49.0 | 75.0* | 3.7 | 79.1* | 100.8* | 74.0* | 87.8* | 83.9*
C/C(=N\OCc1cccc(C(=O)O)c1)c1ccc(Cl)cc1 | 4.3 | 37.2 | 73.4* | -14.0 | x | 55.3* | 35.9 | 79.0* | -104.2
COc1ccc(-c2nc(-c3ccccn3)no2)cc1 | -80.1* | 87.9* | 88.2* | -35.8 | 87.1* | 89.0* | 85.6* | 94.9* | 98.5* | Mdm2 MdmX conf=96.2*
C=C1CC(COc2ccc3c(C)c(Cl)c(=O)oc3c2)(c2ccccc2)OC1=O (stereo not drawn) | -71.1* | 96.2* | 85.2* | 90.7* | 100.8* | 98.1* | 97.5* | 70.9* | 104.5*
Cc1cc(C(=O)Nc2cccc(C(=O)O)c2)oc1C | -2.9 | 60.8 | 81.0* | 5.6 | 86.6* | 81.6* | 51.7* | 77.9* | -14.9
COC(=O)c1cc(S(=O)(=O)NCc2ccc3c(c2)OCO3)cn1C | 2.0 | -9.5 | 7.2 | -8.7 | -1.3 | 3.4 | x | x | x
NC(=O)NS(=O)(=O)Oc1ccccc1 | 9.2 | -30.1 | -2.0 | 8.4 | -3.7 | -18.1 | x | x | x
